This is part of a sample that, as a whole, favours compounds with a hit. Of some 79,000 tested, about 15% had one in any assay. Calls of active or inactive are those of the source. No stated cut-off is given here; in the data, active means growth inhibition above about 70%; inactive means the rest.
Assay: NCI Yeast Anticancer Drug Screen. Data for the wt1 strain (AID 149);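 further: 0% = growth of vehicle-treated wt1 cultures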
Conditions: S. cerevisiae wt1 strain (SPY 50644) growth inhibition, active compounds read high
Method: Growth inhibition of yeast strains with defined genetic alterations is measured as a screen for potential anti-cancer activity. Selected strains with alterations in DNA damage repair or cell cycle control were exposed to compounds and growth inhibition was measured relative to vehicle treated controls. The strain used in this assay is wt1

Measured: growth inhibition

CC1=CC2C(C(C)C)CC1C1C(=O)OC(=O)C21 (stereo not given)
inactive: at 1.2 µM -5% | at 3.7 µM 0% | at 11.0 µM 6% | at 33.0 µM 13% | at 100.0 µM 51%

Cc1cccc2c1N=C(C(F)(F)F)CC2=O
inactive: at 1.2 µM -2% | at 3.7 µM -1% | at 11.0 µM 2% | at 33.0 µM 1% | at 100.0 µM 31%

CC(=O)c1cc2c(Cl)cc(Cl)cc2oc1=O
inactive: at 1.2 µM -38% | at 3.7 µM -33% | at 11.0 µM -38% | at 33.0 µM -33% | at 100.0 µM -22%

CNc1nc(C)nc2c1cnn2-c1ccc([N+](=O)[O-])cc1
inactive: at 1.2 µM 3% | at 3.7 µM 1% | at 11.0 µM 13% | at 33.0 µM 12% | at 100.0 µM 15%

CCN(CC)CC(O)C1CCC(c2ccccc2)CC1 (stereo not given)
inactive: at 1.2 µM 1% | at 3.7 µM 10% | at 11.0 µM 5% | at 33.0 µM 13% | at 100.0 µM 40%

COC(=O)c1oc([N+](=O)[O-])c(Cl)c1Cl
active: at 33.0 µM 89% | at 100.0 µM 99%
inactive: at 1.2 µM 26% | at 3.7 µM 22% | at 11.0 µM 39%

[N-]=[N+]=NC(c1ccccc1)(c1ccccc1)c1ccccc1
inactive: at 1.2 µM 15% | at 3.7 µM 12% | at 11.0 µM -6% | at 33.0 µM 32%
active: at 100.0 µM 88%

COc1ccc2oc(-c3ccc(Cl)cc3)c(N3CCN(C)CC3)c2c1
active: at 33.0 µM 99% | at 100.0 µM 99%
inactive: at 1.2 µM -1% | at 3.7 µM -3% | at 11.0 µM 30%
